Screens from PubChem.
Compounds with a hit are over-represented: about 6.6% of the library has one in this group of screens.
SW480 rerep = DNA re-replication induction in SW480 cells; actives 1.8% (n = 340,000); Potency, µM (highest dose often 46.1 µM), actives largely listed as activators; SW480 DNA re-replication, Hoechst DNA content imaging, 48 h; AID 624297; note: nearly all actives have a fitted effect of over 55% in size
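Image-based read-out: total Hoechst fluorescence of nuclei (405 nm excitation, 500-530 nm emission), with hits raising the fraction of high-intensity nuclei. SW480 colon cells incubated 48 hr with compounds at 37 C.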
KB-3-1 tox = kills parental KB-3-1 adenocarcinoma cells | AID 1347075 | Potency, µM (top dose mostly 46.1 µM), actives largely listed as cytotoxic | actives 1.4% (n = 400,000) | KB-3-1 viability, CellTiter-Glo ATP luminescence, 72 h; note: nearly all actives have a fitted effect of over 60% in size
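Cytotoxicity in the drug-sensitive parental line KB-3-1 was scored as loss of CellTiter-Glo luminescence following 72 h incubation with compound. Values come from curve fitting of normalized concentration-response data.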
MCF10A rerep = DNA re-replication induction in MCF 10a cells. actives 2.9% (n = 350,000). Potency, µM (series often up to 46.1 µM), hits mostly activators. MCF 10A DNA re-replication, Hoechst nuclear intensity, 48 h; note: nearly all actives have a fitted effect of over 50% in size
RGS4 inh = blocks human RGS4-accelerated GTP hydrolysis | P49798 | Transcreener GDP fluorescence polarization, RGS4-accelerated GTP hydrolysis | Potency, µM (series often up to 114 µM), most hits filed as inhibitors | actives 0.039% (n = 390,000); note: nearly all actives have a fitted effect of over 75% in size
Target sequence (P49798 whole entry, looked up): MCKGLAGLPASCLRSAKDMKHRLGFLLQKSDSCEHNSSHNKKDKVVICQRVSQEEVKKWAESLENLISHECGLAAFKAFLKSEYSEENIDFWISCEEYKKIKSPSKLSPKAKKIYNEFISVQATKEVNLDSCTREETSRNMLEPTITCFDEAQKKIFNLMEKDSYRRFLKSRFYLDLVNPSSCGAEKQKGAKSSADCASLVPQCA
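MLSMR compounds (23 nl, pin-transferred) preincubated 10 min at room temperature with a 500nM (2x) first reagent, then RGS4 at 900nM (2x) plus Transcreener GDP mix added; fluorescence polarization (620/688 nm) read before and after 90 min at 30 °C.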
TSG101-PTAP inh = blocks PTAP/TSG101 interaction to inhibit HIV-1 budding; Q99816; Fluorescence polarization, FITC-PTAP peptide / Tsg101 binding; Potency, µM (doses to about 115 µM), hits mostly inhibitors; 340,000 tested, under 10 active; active = well fitted inhibition curve with a large enough effect in the main read-out, with a control signal flat, not every such curve was filed as active; inconclusive = small, poorly fitted or top-dose-only effect, or effect the other way, or a change in a side signal; inactive = no such curve, though single readings can be large or run the other way
Target sequence (Q99816 whole entry, looked up): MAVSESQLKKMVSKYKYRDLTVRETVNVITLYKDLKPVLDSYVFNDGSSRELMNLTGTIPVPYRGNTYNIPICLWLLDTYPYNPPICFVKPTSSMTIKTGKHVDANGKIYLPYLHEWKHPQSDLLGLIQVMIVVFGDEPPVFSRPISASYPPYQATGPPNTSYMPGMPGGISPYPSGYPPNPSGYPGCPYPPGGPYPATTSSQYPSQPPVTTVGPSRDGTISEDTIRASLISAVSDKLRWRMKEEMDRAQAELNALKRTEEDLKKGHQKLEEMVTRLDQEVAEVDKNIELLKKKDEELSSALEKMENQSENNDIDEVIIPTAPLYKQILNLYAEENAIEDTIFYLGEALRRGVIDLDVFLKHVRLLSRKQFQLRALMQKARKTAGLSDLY
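Tsg101 binding domain (10 uM final) was mixed with compound and a FITC-labeled PTAP peptide (50 nM final) in HEPES pH 7.5 buffer with NaCl, Tween 20, EDTA and TCEP; fluorescence polarization was read after 20 min at r.t.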
KB-V1 MDR tox = KB-V1 MDR subline cytotoxicity; KB-V1 MDR cells viability, CellTiter-Glo, 72 h; Potency, µM (titrated, usually from 46.1 µM), most hits filed as cytotoxic; actives 3.4% (n = 400,000); note: nearly all actives have a fitted effect of over 60% in size
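Following 72 h at 37 degrees C with compound, KB-V1 cell viability was read by CellTiter-Glo luminescence, medium being phenol-red-free DMEM plus 10% FBS; concentration-response parameters came from normalized, curve-fitted qHTS data.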
A number is an active result; 0 = inactive; ? = inconclusive; - = no result given; [ ] = another dose, or the depositor's remark. Unless noted, calls come from the whole dose curve; as a rule, active = well fitted curve in the direction sought with a large enough effect; inconclusive = small, poorly fitted or top-dose-only effect, or another doubt; inactive = no such curve, though single readings can be large; an effect the other way counts as inactive or inconclusive.

SMILES | SW480 rerep | KB-3-1 tox | MCF10A rerep | RGS4 inh | TSG101-PTAP inh | KB-V1 MDR tox
COc1cccc(-c2cnc3c(NC=O)cc(-c4ccc(OC)cc4OC)cn23)c1 | - | 0.206µM | - | - | - | ?
O=C(Nc1ccc(N2CCOCC2)cc1)c1cccc2ccccc12 | 9.2µM | ? | 0 | 0 | 0 | ?
Cc1ccc(NC(=O)C2CCCN(c3nnc(C)c4c(C)n(-c5ccccc5)nc34)C2)c(Cl)c1 (stereo unspecified) | - | 0 | - | 0 | - | 0
CN1CCC2(CC1)N=C(c1ccc(F)cc1)C(=S)N2C(=O)c1ccc(C(C)(C)C)cc1 | 0 | ? | 8.2µM | 0 | 0 | ?
CCc1cc(C(=O)N(C)CC(=O)Nc2c(Cl)cccc2Cl)sc1C | 0 | 0 | 0 | 0 | 0 | 18.4µM
CCCCNC(=O)Nc1ccc2c(c1)N(C)C(=O)c1ccccc1S2 | 0 | 0 | 0 | 0 | 0 | 0
O=C(N/N=C/C(Cl)=C/c1ccc([N+](=O)[O-])cc1)C(=O)Nc1ccccc1C(=O)O | 0 | 7.3µM | 0 | 0 | 0 | 2.1µM
Cc1cccc(OCCn2c(-c3ccco3)nc3ccccc32)c1 | 6.51µM | 0 | 0[0.0737 µM] | 0 | 0 | 0
Cc1cc(O)c(CN2CCN(c3ccc(F)cc3)CC2)c2oc(=O)cc(C)c12 | - | - | - | 0 | - | -
Cc1ccccc1NC(=O)c1ccc(F)c(S(=O)(=O)N(C)C2CCCCC2)c1 | - | - | - | 0 | - | -
CCN(C(=O)Cn1c(=O)n(CCCS(=O)(=O)C2CCCCC2)c(=O)c2ccccc21)c1cccc(C)c1 | - | 0 | - | 0 | - | 0
Cc1ccc(F)c(C2C3C=CCCC3(C)C(=O)N2Cc2ccccc2)c1 (stereo unspecified) | - | - | - | 0 | - | -
Cc1cc(NC(=O)CSc2nc(-c3cccc(F)c3)nc3c2c(=O)n(C)c(=O)n3C)no1 | - | 0 | - | 0 | - | 0
CCN1CCc2nc3sc(C(=O)Nc4cccc(Cl)c4C)c(N)c3cc2C1 | - | 16µM | - | 0 | - | 6.5µM
CCN(CC)CCOCCOC(=O)C(CC)(CC)c1ccccc1 (tested in a mixture with another compound) | 0 | - | 30µM | - | - | -
COc1ccc(-c2csc(N3CCN(c4cc(C)nc5ccccc45)CC3)n2)cc1OC | ? | 0 | 0 | 0 | 0 | 16µM
CCc1ccccc1N(c1nc(-c2ccc(OC)c(OC)c2)no1)c1nc(-c2ccc(OC)c(OC)c2)no1 | - | 0 | - | 0 | - | 0
COC1=C(Nc2ccccc2)C(=O)c2ccccc2C1=O | ? | 20.6µM | 0 | 0 | 0 | ?
O=[N+]([O-])c1ccc(/C=N/Nc2nc(N3CCCCCC3)nc(N3CCCCCC3)n2)o1 | ? | 6.5µM | ? | 0[11.4 µM] | 0 | ?
C=C1[C@@H]2CC[C@H](C2)C1(C)C | 0 | - | 0 | - | - | -
COc1ccccc1OCC(=O)/C=C1/N(C)c2ccccc2C1(C)C | 0 | 0 | 0 | 0 | 0 | ?
CCN(CC)CCCNC(=O)CSc1nc(-c2ccc(OC)cc2)cc(C(F)(F)F)n1 | - | 0 | - | 0 | - | 0
O=C(NCCN1CCCC1)C(c1ccccc1)c1ccccc1 | ? | 0 | 23µM | 0 | 0 | 0
Oc1cc(NCc2ccc(Cl)cc2)cc2cccnc12 | 0 | 16µM | 0 | 0 | 0 | 0
COc1ccccc1NC(=O)CN1CCN(C2c3ccccc3-c3ccccc32)CC1 | ? | ? | 5.8µM | 0 | 0 | 0
SMILES | SW480 rerep | KB-3-1 tox | MCF10A rerep | RGS4 inh | TSG101-PTAP inh | KB-V1 MDR tox
O=C1/C(=C/c2ccccc2F)SC(=S)N1CCC(=O)N1CCCCC1CCO (stereo unspecified) | ? | ? | 23µM | 0 | 0 | 0
CCOC(=O)Nc1sc2c(c1C(N)=O)CCCC2 | - | 0 | - | - | - | 0
O=S(=O)([N-]c1nc2ccccc2nc1-n1cc[n+](Cc2ccccc2)c1)c1ccccc1 | ? | 0 | 6.51µM | 0 | 0 | 0
CC(C)(C)c1ccc(OCCC(=O)Nc2cccc(S(=O)(=O)N3CCCCC3)c2)cc1 | 0 | ? | 0 | 0 | 0 | 21µM
COc1ccc2c(c1)c1c(c(=O)n(CCc3ccccc3)c(=O)n1Cc1cccc(F)c1)n2C | - | 0 | - | 0 | - | 0
Cn1c(=NC(=O)c2ccco2)sc2ccccc21 | 0 | ? | 0 | 0 | 0 | 16µM
Cc1ccc(S(=O)(=O)Nc2ccc3nc(-c4ccc(F)cc4)oc3c2)cc1 | - | 0 | - | 0 | - | 0
CCN(CC)C(=O)Cn1c(=O)nc(-c2ccccc2F)c2cc(Cl)ccc21 | - | - | - | 0 | - | -
COc1ccc(C(C(=O)NC2CCCCC2)N(C(=O)CCl)c2ccc(C)cc2)cc1 (stereo unspecified) | 2.59µM | ? | 0 | 0 | 0 | ?
O=[N+]([O-])c1cccc2ccc(/C=C/c3ccc(Cl)cc3)nc12 | 0 | 0 | 0 | 0 | 0 | ?
Cc1ccc(Cl)cc1NC(=O)C(C)n1nc(-c2ccccc2)ccc1=O (stereo unspecified) | - | 0 | - | 0 | - | 0
O=C(Nc1ccc(-c2nc3ccccc3[nH]2)cc1)c1ccc2c(c1)OCCO2 | - | ? | - | - | - | 0
C[C@H](CO)N1C[C@H](C)[C@H](CN(C)S(=O)(=O)c2cccc(F)c2)OCc2ccccc2-c2c(n(C)c3ccccc23)C1=O | - | 23µM | - | - | - | 0
CS(=O)(=O)N(CC(=O)Nc1ccc2c(c1)OCO2)c1ccccc1 | 0 | 0 | 20.6µM | 0 | 0 | 0
Cc1c(Cl)cccc1NC(=O)CSc1ncnc2c1cnn2CCc1ccccc1 | 0[9.22 µM] | 0 | 10µM | 0 | 0 | 0
COc1ccc(Nc2ncc(C(=O)N3CCN(c4cccc(Cl)c4)CC3)c3ccccc23)cc1 | - | ? | - | 0 | - | ?
CSc1ccccc1NC(=O)C1=CC(c2ccc3c(c2)OCO3)=NS(=O)(=O)N1C | - | 0 | - | 0 | - | 0
COc1ccc2c(c1)c1nnc(SC)nc1n2Cc1ccccc1 | - | - | - | 0 | - | -
CCc1cc2c(CN(C)Cc3ccccc3F)cc(=O)oc2cc1O | ? | ? | 18.4µM | 0 | 0 | 11.6µM
CCOc1ccc(S(=O)(=O)NCc2ccccn2)cc1NC(=O)c1ccccc1F | 0.82µM | ? | ? | 0 | 0 | ?
CC(C)(C)c1cc(CN2CCCC(O)C2)c(O)c(C(C)(C)C)c1 (stereo unspecified) | 0 | ? | 0 | 0 | ? | 16µM
CN(C)c1nc(C(=O)Nc2ccccc2)nc(N(C)C)n1 | 0 | 0 | 0 | 0 | 0 | 0
O=C(Nc1ccc2c(c1)OCO2)c1cc(-c2ccc(O)cc2)on1 | ? | 0 | 10µM | 0 | 0 | 0
Cc1n[nH]c(=S)n1/N=C/c1cccc(OCc2ccccc2)c1 | 0 | 0 | ? | 0 | 0 | 0
Cc1csc(NC(=O)CCc2ccc(S(=O)(=O)N3CCOCC3)cc2)n1 | 0 | 0 | ? | 0 | 0 | 23µM
COc1cccc(/C=C2\CCc3ccccc3C2=O)c1 | 0 | 0 | 0 | 0 | 0 | 0
COc1cccc(CN(C)Cc2cc(=O)oc3c(C)c(C)ccc23)c1 | 0 | 16.4µM | 0 | 0 | 0 | 0
